Reference: PubChem BioAssay (EPA / NIEHS)
Records with an inconclusive call do not appear. More than one record can exist for a structure, and the calls need not agree. Calls of active or inactive are those of the source. Rule for the calls: active = hit-call score of the fitted dose curve at least 0.9, where 1 is the maximum; inconclusive = response in the unintended direction; inactive = score below 0.9.

Tests used:
[1] = biological target: D(1A) dopamine receptor (Homo sapiens) (UniProt P21728); test: NVS_GPCR_hDRD1: NovaScreen (NVS) G Protein-Coupled Receptor Assay for human Dopamine Receptor D1 (DRD1) (AID 2283269)
Method in brief: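 Cell-free radioligand binding to human DRD1 from HEK293 membranes, read 1 h after dosing by filter-based scintillation counting. Loss of signal versus DMSO baseline marks displacement. Primary screen at 25 uM single concentration in duplicate; actives followed up in concentration series.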

[2] = biological target: human Adenosine A1 Receptor (AdoRA1), ADORA1 (gene 134) (UniProt P30542); test: NVS_GPCR_hAdoRA1: NovaScreen (NVS) G Protein-Coupled Receptor Assay for human Adenosine A1 Receptor (AdoRA1) (AID 2283254)
Method in brief: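 Membranes from human cortical tissue were incubated with radioligand and test chemical for 1 hour, then filtered and counted. Activity was taken as signal loss relative to DMSO, screened at 25 uM in duplicate before concentration-response follow-up.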

[3] = biological target: human Neurokinin, NK2 Receptor, TACR2 (gene 6865) (UniProt P21452); test: NVS_GPCR_hNK2: NovaScreen (NVS) G Protein-Coupled Receptor Assay for human Neurokinin, NK2 Receptor (AID 2283278);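 note: actives reduce bound radioligand signal relative to DMSO baseline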
Method in brief: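 CHO-derived membrane protein, radioligand displacement, filter scintillation read at 4 h post-dose. Single-point 25 uM in duplicate, then concentration series for actives; DMSO as negative control.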

[4] = biological target: guinea pig Opioid, Kappa 1 Receptor (OpiateK), OPRK1 (gene 100135587) (UniProt P41144); test: NVS_GPCR_gOpiateK: NovaScreen (NVS) G Protein-Coupled Receptor Assay for guinea pig Opioid, Kappa 1 Receptor (OpiateK) (AID 2283252);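 note: radioligand displacement from kappa opioid receptor in guinea pig cerebellar membranes; active means reduced radioligand binding relative to DMSO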
Method in brief: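 Cell-free tissue prep: guinea pig cerebellar membranes, radioligand displacement, 2 h incubation. Readout: filtration plus scintillation counting. Primary single-point 25 uM duplicate; actives retested in concentration series; DMSO negative control.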

[5] = biological target: Muscarinic acetylcholine receptor M2 (Homo sapiens) (UniProt P08172); test: NVS_GPCR_hM2: NovaScreen (NVS) G Protein-Coupled Receptor Assay for human Muscarinic, M2 Receptor (AID 2283273)
Method in brief: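 Filter-based radiodetection read bound radioligand 1 h after dosing CHO-derived membrane protein. Single-concentration duplicates (25 uM) first, then concentration-response for actives; signal loss versus DMSO scored.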

[6] = biological target: human Serotonin, 5-Hydroxytryptamine Receptor 5A (5HT5A), HTR5A (gene 3361) (UniProt P47898); test: NVS_GPCR_h5HT5A: NovaScreen (NVS) G Protein-Coupled Receptor Assay for human Serotonin, 5-Hydroxytryptamine Receptor 5A (5HT5A) (AID 2283251)
Method in brief: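 Membranes from HEK293 cells, radioligand binding read by filtration and scintillation after 1 h. Single-concentration duplicate testing at 25 uM, then concentration-response for actives; positive-direction fitting relative to DMSO.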

[7] = biological target: human Serotonin, 5-Hydroxytryptamine Receptor 6 (5HT6), HTR6 (gene 3362) (UniProt P50406); test: NVS_GPCR_h5HT6: NovaScreen (NVS) G Protein-Coupled Receptor Assay for human Serotonin, 5-Hydroxytryptamine Receptor 6 (5HT6) (AID 2283253)
Method in brief: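 Filter scintillation counting of radioligand displacement from HEK293-expressed 5HT6, 1 hour post-dose, with loss of signal relative to DMSO. Single 25 uM duplicates first, with concentration series for confirmation.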

[8] = biological target: human Serotonin, 5-Hydroxytryptamine Receptor 7 (5HT7), HTR7 (gene 3363) (UniProt P34969); test: NVS_GPCR_h5HT7: NovaScreen (NVS) G Protein-Coupled Receptor Assay for human Serotonin, 5-Hydroxytryptamine Receptor 7 (5HT7) (AID 2283255);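 note: hits reduce specific radioligand binding relative to DMSO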
Method in brief: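 Filter-bound radioactivity counted after 1 h, with loss of specific radioligand binding fitted against DMSO. Membrane protein came from CHO cells expressing human 5HT7. Chemicals were tested first at 25 uM in duplicate, then in concentration series if active.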

[9] = biological target: human Adenosine A2a Receptor (AdoRA2a), ADORA2A (gene 135) (UniProt P29274); test: NVS_GPCR_hAdoRA2a: NovaScreen (NVS) G Protein-Coupled Receptor Assay for human Adenosine A2a Receptor (AdoRA2a) (AID 2283256)
Method in brief: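 HEK293-derived receptor preparation, radioligand displacement, 1.5 h, filtration + scintillation read. Loss of bound signal scored vs DMSO. Single-point 25 uM in duplicate first, then concentration-response for actives.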

[10] = biological target: human Adrenergic, Alpha 2A Receptor (Adra2A), ADRA2A (gene 150) (UniProt P08913); test: NVS_GPCR_hAdra2A: NovaScreen (NVS) G Protein-Coupled Receptor Assay for human Adrenergic, Alpha 2A Receptor (Adra2A) (AID 2283257)
Method in brief: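 Displacement of a specific radioligand from HT29 membrane protein was counted by filter scintillation after 1 h. Compounds were screened in duplicate at 25 uM, and actives were retested in concentration series. Fitting was positive-direction against DMSO.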

[11] = biological target: human Adrenergic, Beta 1 Receptor (Adrb1), ADRB1 (gene 153) (UniProt P08588); test: NVS_GPCR_hAdrb1: NovaScreen (NVS) G Protein-Coupled Receptor Assay for human Adrenergic, Beta 1 Receptor (Adrb1) (AID 2283258)
Method in brief: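 Membranes/protein extracted from human neuroepithelioma cells, radioligand competition binding read by filtration and scintillation 2 h post-dose. Single 25 uM duplicate screen, then concentration-response follow-up; DMSO as negative control.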

[12] = biological target: human Adrenergic, Alpha 2c Receptor (Adra2C), ADRA2C (gene 152) (UniProt P18825); test: NVS_GPCR_hAdra2C: NovaScreen (NVS) G Protein-Coupled Receptor Assay for human Adrenergic, Alpha 2c Receptor (Adra2C) (AID 2283259)
Method in brief: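 Screened first in duplicate at 25 uM, with actives then run as concentration series. Membranes from Sf9 cells were exposed for 1 h, and displacement of radioligand was counted after filtration, using DMSO as baseline.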

[13] = biological target: Beta-2 adrenergic receptor (Homo sapiens) (UniProt P07550); test: NVS_GPCR_hAdrb2: NovaScreen (NVS) G Protein-Coupled Receptor Assay for human Adrenergic, Beta 2 Receptor (Adrb2) (AID 2283261)
Method in brief: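 Compounds screened in duplicate at 25 uM, then actives in concentration series. Human beta-2 receptor from CHO material, cell-free; radioligand displacement after 1 h measured by filtration and scintillation against DMSO baseline.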

[14] = biological target: human Dopamine Receptor D2 (DRD2), DRD2 (gene 1813) (UniProt P14416); test: NVS_GPCR_hDRD2s: NovaScreen (NVS) G Protein-Coupled Receptor Assay for human Dopamine Receptor D2 (DRD2) (AID 2283266)
Method in brief: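 Test compound (25 uM, duplicate in the primary screen; concentration series at follow-up) competed with radioligand for human DRD2 in CHO-derived membrane protein. Filter-based scintillation counting was done 1.5 hours after dosing, with loss of signal analysed against DMSO.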

[15] = biological target: human Leukotriene B4 Receptor 1 (LTB4-BLT1), LTB4R (gene 1241) (UniProt Q15722); test: NVS_GPCR_hLTB4_BLT1: NovaScreen (NVS) G Protein-Coupled Receptor Assay for human Leukotriene B4 Receptor 1 (LTB4-BLT1) (AID 2283271)
Method in brief: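 Cell-free human neutrophil receptor preparation, 1 h exposure, radioligand binding read by filter scintillation counting. Single 25 uM duplicate screen, then concentration series topping at 50 uM; binding loss scored against DMSO baseline.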

[16] = biological target: human Muscarinic, M4 Receptor, CHRM4 (gene 1132) (UniProt P08173); test: NVS_GPCR_hM4: NovaScreen (NVS) G Protein-Coupled Receptor Assay for human Muscarinic, M4 Receptor (AID 2283274)
Method in brief: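 Filter-based scintillation counting of radioligand bound to CHO-expressed human M4 preparations after 1 h; loss of signal fitted versus DMSO. Initial duplicate testing at 25 uM, concentration-response follow-up for actives.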

[17] = biological target: Muscarinic acetylcholine receptor M5 (Homo sapiens) (UniProt P08912); test: NVS_GPCR_hM5: NovaScreen (NVS) G Protein-Coupled Receptor Assay for human Muscarinic, M5 Receptor (AID 2283275)
Method in brief: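 Chemicals passing a primary duplicate screen at 25 uM were run as singleton concentration series, maximum 50 uM. Displacement of a specific radioligand from CHO-extracted receptor was read by filter scintillation after 1 h, relative to DMSO.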

[18] = biological target: human Neuropeptide Receptor Y1 (NPY1), NPY1R (gene 4886) (UniProt P25929); test: NVS_GPCR_hNPY1: NovaScreen (NVS) G Protein-Coupled Receptor Assay for human Neuropeptide Receptor Y1 (NPY1) (AID 2283276)
Method in brief: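 Displacement of specific radioligand from NPY1 receptor of SK-N-MC origin, read by filtration and scintillation after 1 h. Compounds first tested at 25 uM in duplicate, then actives in concentration series; signal loss relative to DMSO.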

[19] = biological target: human Dopamine Receptor D4.4 (DRD4.4), DRD4 (gene 1815) (UniProt P21917); test: NVS_GPCR_hDRD4.4: NovaScreen (NVS) G Protein-Coupled Receptor Assay for human Dopamine Receptor D4.4 (DRD4.4) (AID 2283264)
Method in brief: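 Filter-binding assay with a tritiated or iodinated ligand, cell-free receptor prepared from CHO, 1 hour. Loss of bound radioactivity versus DMSO; single 25 uM duplicate screen, then concentration-response for actives.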

[20] = biological target: Neuropeptide Y receptor type 2 (Homo sapiens) (UniProt P49146); test: NVS_GPCR_hNPY2: NovaScreen (NVS) G Protein-Coupled Receptor Assay for human Neuropeptide Receptor Y2 (NPY2) (AID 2283277)
Method in brief: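 Chemicals were first tested in duplicate at 25 uM, then actives in singleton concentration series to 50 uM. Tracer binding to SK-N-MC-derived protein measured cell-free after 1 h via filter scintillation; signal loss relative to DMSO.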

human Neurokinin, NK2 Receptor, TACR2 (gene 6865), sequence (P21452 whole entry, looked up): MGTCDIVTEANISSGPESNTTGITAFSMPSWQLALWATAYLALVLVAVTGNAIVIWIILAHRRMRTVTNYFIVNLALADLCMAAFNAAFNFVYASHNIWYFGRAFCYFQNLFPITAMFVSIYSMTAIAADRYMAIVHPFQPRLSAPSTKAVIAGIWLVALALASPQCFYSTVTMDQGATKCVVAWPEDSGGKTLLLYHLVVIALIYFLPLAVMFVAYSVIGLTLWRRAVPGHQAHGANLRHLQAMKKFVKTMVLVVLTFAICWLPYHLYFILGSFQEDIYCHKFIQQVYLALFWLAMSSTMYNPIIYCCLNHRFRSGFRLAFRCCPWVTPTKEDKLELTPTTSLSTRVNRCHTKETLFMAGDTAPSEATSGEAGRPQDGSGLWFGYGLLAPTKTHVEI
D(1A) dopamine receptor (Homo sapiens), sequence (P21728 whole entry, looked up): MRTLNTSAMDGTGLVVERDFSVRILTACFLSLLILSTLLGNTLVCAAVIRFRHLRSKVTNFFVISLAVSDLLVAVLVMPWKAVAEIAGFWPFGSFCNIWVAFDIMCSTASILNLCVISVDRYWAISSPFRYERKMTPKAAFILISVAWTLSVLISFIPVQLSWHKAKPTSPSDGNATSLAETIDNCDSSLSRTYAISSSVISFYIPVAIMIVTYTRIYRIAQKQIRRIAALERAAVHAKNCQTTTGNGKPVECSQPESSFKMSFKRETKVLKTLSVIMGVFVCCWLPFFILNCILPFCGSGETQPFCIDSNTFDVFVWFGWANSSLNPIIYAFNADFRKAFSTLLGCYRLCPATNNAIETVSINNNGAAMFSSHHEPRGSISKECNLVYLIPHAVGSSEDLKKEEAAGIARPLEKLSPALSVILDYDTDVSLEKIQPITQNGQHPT
guinea pig Opioid, Kappa 1 Receptor (OpiateK), OPRK1 (gene 100135587), sequence (P41144 whole entry, looked up): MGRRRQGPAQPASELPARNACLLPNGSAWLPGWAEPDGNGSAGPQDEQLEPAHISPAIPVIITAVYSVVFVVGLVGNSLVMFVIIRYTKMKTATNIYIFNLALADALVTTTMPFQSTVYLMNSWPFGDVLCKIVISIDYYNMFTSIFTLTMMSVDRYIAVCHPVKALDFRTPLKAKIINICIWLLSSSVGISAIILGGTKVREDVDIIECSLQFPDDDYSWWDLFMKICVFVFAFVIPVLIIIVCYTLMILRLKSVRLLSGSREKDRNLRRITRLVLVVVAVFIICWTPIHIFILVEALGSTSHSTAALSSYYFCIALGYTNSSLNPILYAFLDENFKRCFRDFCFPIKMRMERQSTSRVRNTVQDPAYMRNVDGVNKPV
Muscarinic acetylcholine receptor M2 (Homo sapiens), sequence (P08172 whole entry, looked up): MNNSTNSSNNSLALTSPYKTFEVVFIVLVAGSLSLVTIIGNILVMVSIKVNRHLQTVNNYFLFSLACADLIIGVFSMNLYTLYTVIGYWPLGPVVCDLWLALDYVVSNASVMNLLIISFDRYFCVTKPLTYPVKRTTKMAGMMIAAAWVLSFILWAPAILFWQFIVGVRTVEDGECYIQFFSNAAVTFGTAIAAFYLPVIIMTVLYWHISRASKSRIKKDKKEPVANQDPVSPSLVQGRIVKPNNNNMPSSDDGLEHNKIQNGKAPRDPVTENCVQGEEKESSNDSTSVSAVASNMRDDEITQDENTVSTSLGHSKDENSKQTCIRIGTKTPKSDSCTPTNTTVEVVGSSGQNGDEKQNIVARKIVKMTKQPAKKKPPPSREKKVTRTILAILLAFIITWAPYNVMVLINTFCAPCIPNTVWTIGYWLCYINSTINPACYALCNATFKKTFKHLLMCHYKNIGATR
human Adenosine A1 Receptor (AdoRA1), ADORA1 (gene 134), sequence (P30542 whole entry, looked up): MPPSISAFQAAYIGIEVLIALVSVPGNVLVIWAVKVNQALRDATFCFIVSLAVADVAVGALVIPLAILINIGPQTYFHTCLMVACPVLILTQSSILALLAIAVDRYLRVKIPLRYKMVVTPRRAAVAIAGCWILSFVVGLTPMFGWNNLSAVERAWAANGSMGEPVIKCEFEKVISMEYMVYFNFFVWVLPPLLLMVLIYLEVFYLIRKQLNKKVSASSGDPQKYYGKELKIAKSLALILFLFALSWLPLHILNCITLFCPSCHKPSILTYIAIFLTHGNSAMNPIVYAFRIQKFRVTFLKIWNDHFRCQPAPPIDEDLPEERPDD
human Serotonin, 5-Hydroxytryptamine Receptor 5A (5HT5A), HTR5A (gene 3361), sequence (P47898 whole entry, looked up): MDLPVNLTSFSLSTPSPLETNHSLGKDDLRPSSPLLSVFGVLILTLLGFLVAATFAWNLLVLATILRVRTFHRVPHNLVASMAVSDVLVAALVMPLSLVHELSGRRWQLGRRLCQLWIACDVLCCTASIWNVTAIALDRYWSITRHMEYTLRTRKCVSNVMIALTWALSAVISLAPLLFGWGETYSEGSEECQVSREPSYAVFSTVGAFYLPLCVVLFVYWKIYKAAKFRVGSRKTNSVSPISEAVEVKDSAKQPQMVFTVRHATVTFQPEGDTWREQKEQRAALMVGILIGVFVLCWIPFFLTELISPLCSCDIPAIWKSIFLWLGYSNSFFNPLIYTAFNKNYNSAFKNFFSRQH
human Serotonin, 5-Hydroxytryptamine Receptor 6 (5HT6), HTR6 (gene 3362), sequence (P50406 whole entry, looked up): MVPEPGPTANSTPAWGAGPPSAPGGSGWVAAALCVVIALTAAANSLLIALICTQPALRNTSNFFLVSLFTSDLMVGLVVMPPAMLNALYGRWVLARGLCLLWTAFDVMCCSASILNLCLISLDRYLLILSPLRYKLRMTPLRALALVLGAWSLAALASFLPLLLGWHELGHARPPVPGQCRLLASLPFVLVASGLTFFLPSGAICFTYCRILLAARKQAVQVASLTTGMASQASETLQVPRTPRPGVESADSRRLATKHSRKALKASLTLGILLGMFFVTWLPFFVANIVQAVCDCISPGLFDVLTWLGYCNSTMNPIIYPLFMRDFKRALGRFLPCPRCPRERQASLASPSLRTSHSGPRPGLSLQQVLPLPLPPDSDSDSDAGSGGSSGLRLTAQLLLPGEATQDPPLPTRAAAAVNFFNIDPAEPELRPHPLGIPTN
Muscarinic acetylcholine receptor M5 (Homo sapiens), sequence (P08912 whole entry, looked up): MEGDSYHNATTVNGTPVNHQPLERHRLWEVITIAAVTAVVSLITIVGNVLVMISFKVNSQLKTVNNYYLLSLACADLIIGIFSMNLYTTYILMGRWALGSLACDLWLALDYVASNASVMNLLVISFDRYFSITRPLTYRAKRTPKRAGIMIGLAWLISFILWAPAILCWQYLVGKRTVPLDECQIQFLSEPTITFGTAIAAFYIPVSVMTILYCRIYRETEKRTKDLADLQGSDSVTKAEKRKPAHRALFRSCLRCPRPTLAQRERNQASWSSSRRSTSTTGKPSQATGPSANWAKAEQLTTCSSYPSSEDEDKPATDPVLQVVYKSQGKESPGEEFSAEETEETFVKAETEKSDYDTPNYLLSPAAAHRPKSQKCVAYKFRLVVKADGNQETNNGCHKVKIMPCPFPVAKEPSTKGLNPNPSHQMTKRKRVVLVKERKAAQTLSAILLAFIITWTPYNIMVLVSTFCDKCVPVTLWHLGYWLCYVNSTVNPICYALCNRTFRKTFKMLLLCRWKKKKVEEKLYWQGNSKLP
human Serotonin, 5-Hydroxytryptamine Receptor 7 (5HT7), HTR7 (gene 3363), sequence (P34969 whole entry, looked up): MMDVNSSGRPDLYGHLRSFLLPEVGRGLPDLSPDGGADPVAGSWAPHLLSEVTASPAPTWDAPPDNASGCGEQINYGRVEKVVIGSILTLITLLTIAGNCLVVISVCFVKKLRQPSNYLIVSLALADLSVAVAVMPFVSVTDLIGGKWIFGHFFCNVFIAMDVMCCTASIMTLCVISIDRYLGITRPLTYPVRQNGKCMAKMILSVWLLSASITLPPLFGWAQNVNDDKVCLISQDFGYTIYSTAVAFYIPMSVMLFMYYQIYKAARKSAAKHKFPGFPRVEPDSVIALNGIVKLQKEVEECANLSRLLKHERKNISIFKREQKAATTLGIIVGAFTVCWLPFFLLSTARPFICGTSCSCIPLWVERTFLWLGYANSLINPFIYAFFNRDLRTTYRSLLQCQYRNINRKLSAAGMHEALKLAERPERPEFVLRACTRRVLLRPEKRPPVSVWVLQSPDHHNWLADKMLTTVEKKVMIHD
human Muscarinic, M4 Receptor, CHRM4 (gene 1132), sequence (P08173 whole entry, looked up): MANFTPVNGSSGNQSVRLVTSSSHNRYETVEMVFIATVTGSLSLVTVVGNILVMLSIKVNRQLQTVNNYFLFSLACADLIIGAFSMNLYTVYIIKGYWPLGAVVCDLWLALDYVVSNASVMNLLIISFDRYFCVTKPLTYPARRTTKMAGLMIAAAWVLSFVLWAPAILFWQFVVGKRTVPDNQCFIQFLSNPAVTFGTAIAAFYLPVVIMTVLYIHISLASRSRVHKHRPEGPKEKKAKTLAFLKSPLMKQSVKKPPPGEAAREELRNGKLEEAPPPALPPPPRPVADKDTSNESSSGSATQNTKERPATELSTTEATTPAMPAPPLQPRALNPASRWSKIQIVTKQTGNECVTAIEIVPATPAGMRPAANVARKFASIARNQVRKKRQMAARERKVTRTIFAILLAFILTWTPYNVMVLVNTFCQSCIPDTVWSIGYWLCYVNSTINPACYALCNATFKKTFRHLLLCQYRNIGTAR
human Adenosine A2a Receptor (AdoRA2a), ADORA2A (gene 135), sequence (P29274 whole entry, looked up): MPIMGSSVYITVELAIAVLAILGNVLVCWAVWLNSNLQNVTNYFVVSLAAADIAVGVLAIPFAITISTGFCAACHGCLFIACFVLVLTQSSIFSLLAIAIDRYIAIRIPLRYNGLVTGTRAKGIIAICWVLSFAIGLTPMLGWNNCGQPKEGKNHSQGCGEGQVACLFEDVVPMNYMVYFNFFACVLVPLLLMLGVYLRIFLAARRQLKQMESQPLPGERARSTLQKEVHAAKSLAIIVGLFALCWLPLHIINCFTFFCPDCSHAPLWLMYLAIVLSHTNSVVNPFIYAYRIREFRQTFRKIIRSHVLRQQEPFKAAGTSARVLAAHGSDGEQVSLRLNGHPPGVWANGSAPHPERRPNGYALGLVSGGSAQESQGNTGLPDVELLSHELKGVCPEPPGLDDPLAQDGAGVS

## N#CCCCC(C#N)CCC#N (stereo not drawn)
[1]
  outcome: inactive

## COc1ccc(C(C)=O)cc1
[2]
  outcome: inactive

## CCCCOCCOCCO
[3]
  outcome: inactive

## O=C1OC2(c3ccc(O)cc3Oc3cc(O)ccc32)c2ccccc21
[4]
  outcome: inactive
[3]
  outcome: inactive

## Cc1cc(N)n(-c2ccccc2)n1
[5]
  AC50: 13.9 µM (active)

## CCC(=O)OC/C=C(\C)CCC=C(C)C
[1]
  outcome: inactive

## O=C(c1ccc(OCCN2CCCCC2)cc1)c1c(-c2ccc(O)cc2)sc2cc(O)ccc12
[6]
  AC50: 3.5 µM (active)
[4]
  AC50: 0.508 µM (active)
[7]
  AC50: 3.57 µM (active)
[2]
  outcome: inactive
[8]
  AC50: 2.27 µM (active)
[9]
  AC50: 6.13 µM (active)
[10]
  AC50: 9.52 µM (active)
[11]
  AC50: 10.5 µM (active)
[12]
  AC50: 2.78 µM (active)
[13]
  AC50: 11.8 µM (active)
[14]
  AC50: 1.07 µM (active)
[1]
  AC50: 0.948 µM (active)
[15]
  outcome: inactive
[5]
  AC50: 2.92 µM (active)
[16]
  AC50: 4.93 µM (active)
[17]
  AC50: 3.7 µM (active)
[18]
  AC50: 7.83 µM (active)
[3]
  AC50: 3.58 µM (active)

## C=C1CC[C@H]2O[C@]2(C)CC[C@@H]2[C@@H]1CC2(C)C
[1]
  outcome: inactive

## CC/C(=C(\c1ccccc1)c1ccc(OCCN(C)C)cc1)c1ccccc1
[6]
  AC50: 6.95 µM (active)
[4]
  outcome: inactive
[7]
  AC50: 6.32 µM (active)
[8]
  AC50: 4.89 µM (active)
[12]
  AC50: 9.54 µM (active)
[19]
  outcome: inactive
[14]
  outcome: inactive
[5]
  AC50: 19.3 µM (active)
[16]
  AC50: 10.1 µM (active)
[17]
  AC50: 7.13 µM (active)
[20]
  AC50: 11.9 µM (active)
[3]
  AC50: 6.84 µM (active)
  outcome: inactive

## CCOC(=O)C=Cc1ccccc1
[5]
  AC50: 38.6 µM (active)

## CC(=O)c1cccnc1
[5]
  outcome: inactive

## O=C1OCc2ccccc21
[9]
  outcome: inactive

## c1ccc2c(c1)-c1ccc3ccc4cccc5cc-2c1c3c45
[1]
  outcome: inactive
